Bioassay records deposited in PubChem by National Center for Advancing Translational Sciences (NCATS).
Rows were chosen to be rich in hits. Some 6.9% of all compounds tested hit in one or more screens of this group.
PLK1 PBD inh: qHTS for Inhibitors of PLK1-PDB (polo-like kinase 1 - polo-box domain): Primary Screen; Plk1 PBD binding of FITC phosphopeptide, fluorescence polarization; Potency, µM, inactives show max response, negative = inhibition, usual class: inhibitors; 2.8% of 360,000 active; AID 720504, 2013; further: series mostly up to about 57 µM; on the % scale 0 is the no-effect control and ±100 the full control effect; nearly all actives have a fitted effect of over 65% in size
JMJD2A Tudor inh: qHTS Assay for Inhibitors of JMJD2A-Tudor Domain; Potency, µM (doses to about 114 µM), for the others: at the top dose activity change, negative = inhibition, actives largely listed as inhibitors; Lysine-specific demethylase 4A (Homo sapiens), O75164; AID 504339, 2011; 4.4% of 390,000 active; AlphaScreen JMJD2A-Tudor / H3K4me3 peptide binding; further: on the % scale 0 is the no-effect control and ±100 the full control effect; nearly all actives have a fitted effect of over 50% in size
HP1b binding inh: HTS for Inhibitors of HP1-beta Chromodomain Interactions with Methylated Histone Tails; Chromobox protein homolog 1 (Homo sapiens), P83916; AlphaScreen HP1-beta / biotin-H3K9me3 peptide binding; Potency, µM (highest dose often 114 µM), inactives show top-dose activity change, negative = inhibition, most hits filed as inhibitors; 0.56% of 390,000 active; AID 540317, 2011; further: nearly all actives have a fitted effect of over 70% in size
Target sequence (P83916 whole entry, looked up): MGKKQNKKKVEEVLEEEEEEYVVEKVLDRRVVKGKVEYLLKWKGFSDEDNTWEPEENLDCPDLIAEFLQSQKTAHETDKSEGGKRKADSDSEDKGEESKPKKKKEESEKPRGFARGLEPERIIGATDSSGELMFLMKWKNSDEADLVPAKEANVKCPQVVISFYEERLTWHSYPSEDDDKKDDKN
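HP1-beta protein (50 nM final) preincubated 30 min at room temperature with biotinylated H3(1-18)K9me3 peptide (50 nM) in PBS pH 7.4, 0.01% Tween-20, then compound added for 30 min. AlphaScreen streptavidin donor/nickel chelate acceptor beads (10 ug/mL final), 30 min dark, luminescence read.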
VDR inh: Inhibitors of the vitamin D receptor (VDR): qHTS | VDR-SRC2-3 peptide fluorescence polarization, 2 h | Vitamin D3 receptor (Homo sapiens), P11473 | Potency, µM, for the others: max response, negative = inhibition, usual class: inhibitors | 0.93% of 400,000 active; further: on the % scale 0 is the no-effect control and ±100 the full control effect
Target sequence (P11473 whole entry, looked up): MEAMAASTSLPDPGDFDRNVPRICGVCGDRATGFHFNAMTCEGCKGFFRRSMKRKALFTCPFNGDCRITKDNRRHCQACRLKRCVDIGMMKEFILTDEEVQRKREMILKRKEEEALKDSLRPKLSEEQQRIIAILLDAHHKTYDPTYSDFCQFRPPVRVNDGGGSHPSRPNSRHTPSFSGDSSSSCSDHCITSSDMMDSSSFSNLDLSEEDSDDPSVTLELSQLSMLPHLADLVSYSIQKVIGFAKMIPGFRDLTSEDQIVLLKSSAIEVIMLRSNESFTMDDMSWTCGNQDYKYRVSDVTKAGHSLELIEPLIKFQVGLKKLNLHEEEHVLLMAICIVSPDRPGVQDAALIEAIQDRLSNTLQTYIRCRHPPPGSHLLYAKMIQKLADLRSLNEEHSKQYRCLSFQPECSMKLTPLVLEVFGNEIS
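After 23 nl compound addition and a short centrifugation, plates sat for 2 hours at ambient temperature; polarization of fluorescence then indicated loss of VDR binding to peptide SRC2-3.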
BAZ2B inh: qHTS Assay for Inhibitors of BAZ2B | Bromodomain adjacent to zinc finger domain protein 2B (Homo sapiens), Q9UIF8 | AlphaScreen BAZ2B-H3K14Ac peptide displacement | Potency, µM (series often up to 114 µM), inactives show top-dose activity change, negative = inhibition, hits mostly inhibitors | 4.4% of 360,000 active; further: on the % scale 0 is the no-effect control and ±100 the full control effect; nearly all actives have a fitted effect of over 60% in size
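AlphaScreen displacement of biotin-H3(5-23)K14Ac peptide (50 nM final) from BAZ2B (50 nM final) in PBS pH 7.4, 0.01% Tween-20; complex preformed 30 min RT, then compounds (top 110 uM) 30 min RT, beads 20 min dark.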
L3MBTL1 block: qHTS Assay for the Inhibitors of L3MBTL1. AlphaScreen L3MBTL1–H3K9me1 peptide binding. Lethal(3)malignant brain tumor-like protein 1 (Homo sapiens), Q9Y468. Potency, µM (top dose mostly 57.1 µM), for inactives: at the highest dose activity, negative = inhibition, usual class: inhibitors. 0.66% of 230,000 active; further: on the % scale 0 is the no-effect control and ±100 the full control effect; nearly all actives have a fitted effect of over 60% in size
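AlphaScreen proximity signal between nickel-chelate acceptor and streptavidin donor beads (final 10 ug/mL) reports binding of 50 nM L3MBTL1 to 75 nM biotin-H3 K9me1 peptide; complex incubated with compounds 30 min at room temperature; cefsulodin titration as control.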
* = called active by the depositor; [ ] = dose if it differs, or a comment. The call rests on the fitted dose curve; in most records, active means well fitted curve in the direction sought with a large enough effect; inconclusive means small, poorly fitted or top-dose-only effect, or another doubt; inactive means no such curve, though single readings can be large; an effect the other way counts as inactive or inconclusive. Potency means the concentration at half of the fitted maximal effect.

O=c1c(Cl)c(NCc2ccccc2)cnn1C12CC3CC(CC(C3)C1)C2 was read as PLK1 PBD inh -16%, JMJD2A Tudor inh -7%, HP1b binding inh 26%, VDR inh -16%, BAZ2B inh -33% and L3MBTL1 block -9%.
O=[N+]([O-])c1cnc(Sc2ccncn2)s1 was read as PLK1 PBD inh 0.67µM*, JMJD2A Tudor inh -22%, HP1b binding inh -2%, VDR inh 22µM*, BAZ2B inh -20% and L3MBTL1 block 6%.
Screening Cc1cccc(C)c1NC(=O)N1C(C(=O)O)CSC1C(=O)O (stereo not drawn) returned PLK1 PBD inh -6%, JMJD2A Tudor inh 18µM*, HP1b binding inh -6%, VDR inh -11%, BAZ2B inh inconclusive and L3MBTL1 block 20%.
`CCN(c1cccc(C)c1)S(=O)(=O)c1cc(CN2C(=O)c3cccnc3C2=O)ccc1OC` gave PLK1 PBD inh -1%, JMJD2A Tudor inh -3%, HP1b binding inh 29%, VDR inh 2% and BAZ2B inh inconclusive.
Screening CC(C)N(Cc1cn[nH]c1-c1ccc(-c2ccccc2)cc1)Cc1nccn1C returned PLK1 PBD inh -6%, JMJD2A Tudor inh 56µM*, HP1b binding inh inconclusive, VDR inh 24%, BAZ2B inh 56µM* and L3MBTL1 block -9%.
O=C(COC(=O)c1ccccc1O)NCCCc1ccccc1 was read as PLK1 PBD inh 30µM*, JMJD2A Tudor inh 79µM*, HP1b binding inh 4%, VDR inh -7% and BAZ2B inh 20%.
OC(c1cccnc1)c1nc(/C=C/c2ccc(C(F)(F)F)cc2)cs1 (stereo not drawn) was read as PLK1 PBD inh -11%.
`c1cncc(CNCc2ccco2)c1` gave PLK1 PBD inh 3%, JMJD2A Tudor inh -14%, HP1b binding inh 7%, VDR inh 15% and BAZ2B inh 71µM*.
COCCCNC1=C(Cl)C(=O)c2ccccc2C1=O was read as PLK1 PBD inh -16%, JMJD2A Tudor inh inconclusive, HP1b binding inh inconclusive, VDR inh 19%, BAZ2B inh 35µM* and L3MBTL1 block -16%.
COc1cccc(NC(=O)CSc2nc3cc(OC)c(OC)cc3c3nc(-c4ccccc4)nn23)c1 was read as JMJD2A Tudor inh -12%, HP1b binding inh 27% and VDR inh -15%.
`O=C(O)CCC(=O)Nc1ccc(NC(=O)c2ccc(Cl)cc2Cl)c(Cl)c1` gave PLK1 PBD inh 21µM*, JMJD2A Tudor inh -16%[11.4 µM], HP1b binding inh 5%, VDR inh -11%, BAZ2B inh -2% and L3MBTL1 block 17%.
For COc1ccc(Oc2nc3c(c(=O)n(C)c(=O)n3C)n2Cc2ccccc2)cc1 the results were PLK1 PBD inh 27µM*, JMJD2A Tudor inh -24%[57.1 µM], HP1b binding inh -7%, VDR inh -17% and BAZ2B inh -2%.
`COc1ccc(OCC(=O)Nc2ccc(C)c(S(=O)(=O)N(C)C)c2)cc1` gave PLK1 PBD inh -19%, JMJD2A Tudor inh -10%, HP1b binding inh 44%, VDR inh 16%, BAZ2B inh -23% and L3MBTL1 block -3%.
Screening Cc1ccc(SCCCn2cncn2)cc1 returned PLK1 PBD inh inconclusive, JMJD2A Tudor inh 45µM*, HP1b binding inh -14%, VDR inh -19% and BAZ2B inh inconclusive.
For O=C(NCCc1ccccc1)c1ccc(CSc2nc3cccnc3n2Cc2ccccc2F)cc1 the results were JMJD2A Tudor inh 5.6µM*, HP1b binding inh 25µM*, VDR inh -1% and BAZ2B inh 14µM*.
For CNc1nc(OCC(F)(F)F)nc(N2CCOCC2)n1 the results were PLK1 PBD inh 6.7µM*, JMJD2A Tudor inh -21%[11.4 µM], HP1b binding inh -5%, VDR inh -17% and BAZ2B inh -2%.
COc1ccccc1CN(C)C[C@@H]1OCc2cnnn2CCCC(=O)N([C@@H](C)CO)C[C@H]1C was read as PLK1 PBD inh 4%.
Cc1ccc(CNC(=O)c2ccc(-c3nc(CN4CCc5ccccc54)c(C)o3)cc2)cc1 was read as JMJD2A Tudor inh -35%, HP1b binding inh 17%[57 µM], VDR inh 5% and BAZ2B inh -17%.
`CCCC(=O)Nc1nnc(SCc2cc(=O)n3ccccc3n2)s1` gave JMJD2A Tudor inh 2%, HP1b binding inh 29%[57 µM], VDR inh 6% and BAZ2B inh -17%.
CC1CN(CCOc2ccc([N+](=O)[O-])cc2)CC(C)O1 (stereo not drawn) was read as PLK1 PBD inh -2%, JMJD2A Tudor inh 6.3µM*, HP1b binding inh inconclusive, VDR inh -15%, BAZ2B inh inconclusive and L3MBTL1 block 7%.
Cc1nc2scc(C)n2c(=O)c1S(=O)(=O)NCc1ccccc1Cl was read as PLK1 PBD inh -13%, JMJD2A Tudor inh -1%, HP1b binding inh 28%, VDR inh 1% and BAZ2B inh -15%.
Cc1ccc2c3c(cccc13)-c1ccccc1C2=O was read as PLK1 PBD inh -4%, JMJD2A Tudor inh -11%, HP1b binding inh 30%, VDR inh -22%, BAZ2B inh 9% and L3MBTL1 block 15%.
OC1(CN2CCOCC2)C2CN3CCN(C2)CC1(c1ccccc1)C3 (stereo not drawn) was read as PLK1 PBD inh 21µM*, JMJD2A Tudor inh 12%[11.4 µM], HP1b binding inh -1%, VDR inh -14%, BAZ2B inh -8% and L3MBTL1 block 13%.
`O=C(NCCS(=O)(=O)N1CCN(c2ccccc2F)CC1)C(c1ccccc1)c1ccccc1` gave JMJD2A Tudor inh -1%, HP1b binding inh 22%[57 µM], VDR inh 16% and BAZ2B inh 4%.
Screening Cc1nnc(NN)n(N)c1=O returned PLK1 PBD inh -4%, JMJD2A Tudor inh 32µM*, HP1b binding inh 22µM*, VDR inh -8%, BAZ2B inh 11% and L3MBTL1 block 8%.
`O=[N+]([O-])c1ccc(-c2c[nH]c(=S)[nH]2)cc1` gave PLK1 PBD inh 7.5µM*, JMJD2A Tudor inh inconclusive, HP1b binding inh inconclusive, VDR inh inconclusive, BAZ2B inh -2% and L3MBTL1 block inconclusive.
Screening C#CCOCCOCCOCCNc1nc(N2CCN(C(=O)[C@H]([C@@H](C)CC)n3cc([C@@H](N)CC(C)C)nn3)CC2)nc(N2CCN(C(=O)[C@H](Cc3cc4ccccc4[nH]3)n3cc([C@@H](N)CC(C)C)nn3)CC2)n1 returned BAZ2B inh 56µM*.
